From PubChem BioAssay AID588458 (Sanford-Burnham Center for Chemical Genomics, 2011)
Screen size: about 360,000 compounds; about 3,000 (0.83%) were called active. Cut-off read from the data, not from the text of the source: active = inhibition above about 50%; inactive = the rest. Only a selection was taken, and actives are over-represented in it overall.

Target: DNA (cytosine-5)-methyltransferase 1 (Homo sapiens) (UniProt P26358)
Experiment: inhibition of DNA methyltransferase DNMT1 – biochemical, molecular beacon, fluorescence, HinP1I cleavage, uHTS, primary screen (AID 588458)
Conditions: at 10 µM, active compounds read high

Sequence of DNA (cytosine-5)-methyltransferase 1 (Homo sapiens) (P26358 504-1616 limits assumed): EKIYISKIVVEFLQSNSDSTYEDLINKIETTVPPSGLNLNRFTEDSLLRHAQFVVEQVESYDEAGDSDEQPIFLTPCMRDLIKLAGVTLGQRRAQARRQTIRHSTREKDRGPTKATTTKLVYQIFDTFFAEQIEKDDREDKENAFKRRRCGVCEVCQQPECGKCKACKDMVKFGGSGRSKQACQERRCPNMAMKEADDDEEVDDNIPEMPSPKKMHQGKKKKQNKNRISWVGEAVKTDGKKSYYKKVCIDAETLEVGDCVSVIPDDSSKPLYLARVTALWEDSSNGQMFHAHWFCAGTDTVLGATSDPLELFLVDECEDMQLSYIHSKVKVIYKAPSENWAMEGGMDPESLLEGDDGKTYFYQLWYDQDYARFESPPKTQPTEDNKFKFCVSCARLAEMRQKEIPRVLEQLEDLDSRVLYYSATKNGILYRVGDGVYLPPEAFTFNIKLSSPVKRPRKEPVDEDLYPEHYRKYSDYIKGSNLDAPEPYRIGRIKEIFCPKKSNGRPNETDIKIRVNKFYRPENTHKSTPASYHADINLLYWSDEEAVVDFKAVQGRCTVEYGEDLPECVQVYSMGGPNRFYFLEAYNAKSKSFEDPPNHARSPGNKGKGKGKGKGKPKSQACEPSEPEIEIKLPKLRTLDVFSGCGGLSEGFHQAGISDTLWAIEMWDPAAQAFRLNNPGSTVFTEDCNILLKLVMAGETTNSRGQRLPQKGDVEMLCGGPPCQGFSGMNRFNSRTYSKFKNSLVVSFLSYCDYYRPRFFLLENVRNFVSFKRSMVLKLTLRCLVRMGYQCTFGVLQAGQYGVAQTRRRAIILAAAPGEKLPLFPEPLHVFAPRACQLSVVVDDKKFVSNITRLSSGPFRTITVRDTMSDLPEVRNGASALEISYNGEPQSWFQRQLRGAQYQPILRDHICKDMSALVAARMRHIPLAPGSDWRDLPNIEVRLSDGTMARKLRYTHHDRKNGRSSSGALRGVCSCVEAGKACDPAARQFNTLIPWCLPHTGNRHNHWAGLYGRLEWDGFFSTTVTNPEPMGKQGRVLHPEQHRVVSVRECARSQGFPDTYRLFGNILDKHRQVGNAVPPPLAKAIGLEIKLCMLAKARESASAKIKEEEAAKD

Inhibition (reported as % activation of signal), active:
Cc1ccc(NC(=O)c2cc(-c3ccc(C)o3)nc3ccccc23)nc1 76.5%
CC(=O)c1ccc(NC(=O)c2ccc3c(Cl)c4c(nc3c2)CCCC4)cc1 76.2%
O=C(Oc1ccc(-c2nc(-c3ccccn3)no2)cc1)c1ccccc1 52.9%
Cc1ccc(O)c(/C=N/NC(=O)COc2ccc3c(C)cc(=O)oc3c2)c1 59.9%
CCN(C(=O)CSc1nc(N)cc(=O)[nH]1)C1CCS(=O)(=O)C1 (configuration not stated) 84.1%
CCOC(=O)N1CC=C2C(C#N)=C(N)C(C#N)(C#N)[C@H](c3cccs3)[C@H]2C1 70.4%
O=C(COc1ccc(/C=N/NC(=O)c2ccc(O)cc2)cc1)Nc1ccc([N+](=O)[O-])cc1 54%
COc1ccc(C(=O)/C=C/c2ccc(-c3ccccc3)cc2)cc1CSCC(=O)O 56%
O=[N+]([O-])c1cc(S(=O)(=O)Nc2cccc(Cl)c2)ccc1N=Nc1c(O)[nH]c2ccccc12 56.3%
O=C(CCNC(=O)c1ccccc1)NN=Cc1ccc(Br)o1 50.6%
CS(=O)(=O)c1ccc2c(c1)SC1=NC(=O)/C(=C/c3ccco3)C(=N)N12 74.4%
CC1CN(C(=O)c2ccccc2NS(=O)(=O)c2cccc([N+](=O)[O-])c2)CC(C)O1 (configuration not stated) 65.4%

Inhibition (reported as % activation of signal), inactive:
Nc1nc(Br)c2ccccc2c1-c1ccc(F)cc1 -9.34%
COC(=O)/C=C\C(=O)Nc1cccc([N+](=O)[O-])c1 1.93%
COc1cccc(NC(=O)CSc2nccn(-c3ccc4c(c3)OCCO4)c2=O)c1 0.94%
CCC(C)OC(=O)C(C)Oc1ccc(-c2ccccc2)cc1 (configuration not stated) -3.17%
CCN(CC(=O)NCC(=O)Nc1cccc(C)c1C)Cc1ccccc1 0.32%
COc1cc(C(C)=O)ccc1OC(C)C(=O)Nc1ccc(S(=O)(=O)N2CCCC2)cc1 (configuration not stated) -3.33%
Cc1ccc(/C=C/C(=O)OCC(=O)Nc2cccnc2Cl)cc1 0.14%
O=C(c1ccccc1Cl)N(Cc1ccccc1F)N1C(=O)CCCC1=O 1.73%
O=C(Nc1ccc(N2CCN(C(=O)C3CC3)CC2)cc1)c1cccs1 -1.58%
CCOC(=O)C1=C(O)/C(=C/c2ccc(OCC(=O)Nc3ccc(C)cc3)cc2)N=C1C 26.9%
COc1ccc(CNC(=O)C(NS(=O)(=O)c2cccc3nsnc23)C(C)C)cc1 (configuration not stated) 2.57%
CCOC(=O)C1CCCN(C(=O)c2ccc(N(C)C)cc2)CC1 (configuration not stated) -7.05%
CC1CCN(C(=O)C2CCN(S(=O)(=O)N3CCC4(CC3)OCCO4)CC2)CC1 1.13%
CC(C)(C)c1ccccc1NC(=O)CN1C(=O)NC2(CCCC2)C1=O 1.67%
Cc1cccc(NC(=S)N(CCN(C)C)C(C)c2ccco2)c1 (configuration not stated) -0.09%
C=CCCC(=O)Nc1nc(C)c(-c2csc(Nc3ccc(Cl)cc3)n2)s1 -14.7%
CC1CCCN(Cc2nc3c(c(=O)n(C)c(=O)n3C)n2CC(=O)c2ccccc2)C1 (configuration not stated) -2.35%
COc1cc(C2C(N3C(=O)c4ccccc4C3=O)C(=O)N2c2ccc(C)c(C)c2)cc(OC)c1OC (configuration not stated) -2.9%
CCOc1ccccc1-n1c(SCC(=O)N2CCCC2)nnc1-c1ccoc1C 7.56%
O=C(COC(=O)Cn1cnc2ccccc21)Nc1cccc2c1C(=O)c1ccccc1C2=O 27.5%
CCCn1c(C)cc(/C=C(\C#N)C(=O)OCC(=O)Nc2cc(OC)c(OC)c(OC)c2)c1C -3.49%
Cc1ccc2cc(C)c(N3CCN(c4ccc(F)cc4)CC3)nc2c1 2.96%
CCN1CCN(c2ccc(S(=O)(=O)N3CCCCC3)cc2NC(=O)c2cccc(NC(C)=O)c2)CC1 -6.35%
COC(=O)CC(=O)N1CCN(c2ccc(Cl)c(Cl)c2)CC1 -1.96%
Cc1ccc2c(CN3CCN(S(=O)(=O)c4ccccc4C(F)(F)F)CC3)cc(=O)oc2c1 -2.32%
CC1(C(=O)NCc2ccc3c(c2)OCO3)CCN1CCc1ccccc1 (configuration not stated) 0.65%
OCCCC1CCCCN1Cc1nc(Cc2ccccc2Cl)no1 (configuration not stated) 0.35%
CCc1nc(SCC(=O)Nc2ccccc2OC)n[nH]1 0.12%
COc1cccc(C=CC(=O)C=CC=Cc2ccccc2)c1 13.2%
CC(=O)N/C(=C/c1ccc(OC(F)F)cc1)C(=O)O -1.65%
O=C(c1cccnc1)N(c1cc2sc(=O)oc2c2ccccc12)S(=O)(=O)c1ccccc1 -12.2%
CC(Oc1ccc(Cl)cc1Cl)C(=O)/C=C/N(C)C (configuration not stated) 1.08%
c1ccc(Cc2c(-c3ccco3)nc3c4ccccc4ccn23)cc1 -16.2%
Cc1ccc(C(C(=O)NCC2CCCO2)N(C(=O)c2snc(C(N)=O)c2N)c2ccc(C(C)C)cc2)o1 (configuration not stated) 0.65%
C/C(=N\NC(=O)CCn1nc(C)cc1C)C(C)(C)C -0.8%
Cc1cc(NC(=O)C(C)SCC(=O)Nc2cccc(S(=O)(=O)N3CCCCCC3)c2)no1 (configuration not stated) 3.04%
CCCNC(=O)c1cc(C2CCCN(C(=O)c3ccc4c(c3)CCO4)C2)on1 (configuration not stated) -0.91%
CCOC1=C2[C@H]([C@H]3C(=O)N(c4ccccc4)C(=O)[C@H]3C1)[C@@H](c1ccccc1)N(S(=O)(=O)c1ccc(C)cc1)[C@H]2c1ccccc1 0.54%
CN(Cc1ccc2nsnc2c1)Cc1nc(Cc2cccc(F)c2)no1 14.7%
CC1CCC(C(C)C)C(=O)/C1=C\c1ccc(NC(=O)CCC(=O)O)cc1 (configuration not stated) 0.83%
Cc1cc(C)c2cc(C#N)c(N3CCNCC3)nc2c1 6.52%
Cn1c(Nc2ccc(F)cc2)nc2cc(-c3ccsc3)sc2c1=O 1.88%
COc1ccc(Cc2cc(-c3ccc(F)cc3)n[nH]c2=O)cc1 -1.27%
O=C(COC(=O)c1ccccc1O)NCc1ccco1 50%
CCC(=O)Nc1ccc(C(=O)NNC(=O)c2ccc(Cl)cc2)cc1 -1.31%
